Source: the supplement of paper PMC6555819

System: LXRb homodimer (NR concentration 270 nM)
Test: PBM binding z-score (relative to random genomic background probes); higher = stronger binding; sequences stand for … in GC…GCGATTGACAGCGTAGAATGAAGG
Summary of the method: (§1)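 Custom Agilent 4×180K protein-binding microarrays carried double-stranded probes. Their 34-nt variable regions held direct-repeat seeds, single-nucleotide variants, half-site ablations and random human genomic background sequences. Arrays were incubated 1 h with ligand-free nuclear receptor dimers in PBS pH 7.4, 2% milk, 0.02% Triton X-100, 1 mM DTT, 0.2 mg/mL BSA and 0.4 mg/ml salmon testes DNA. Antibodies against each partner (one per run) detected binding, and scanned fluorescence was regression-normalized. Binding z-scores use random background probes as reference.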

Sequence	PBM binding z-score
TGTCAAAGTTCAAAGGTAATGTAAGTATCCACAC	1.91
GCTTGTAGATCTAGGTTAAGAAAGACTAAGCTAA	-0.791
TCTAGTTGGTCACGGAGGTCACATACGACGGGTA	0.637
TGAATGAGGTTAAAGATCAGCGAACGTGGCGTCG	0.0932
TCTTGTACATCAATAGAGGTTAAGAAAGTGCGCT	0.532
GGAACGCGGGCAAGTTGATAGCAGAGTTTGATGG	-0.732
AGTCAAAGTTCAGGACGAGGTAACGGAAAGCACG	0.134
ACAGACAGGTGAGAGAAGGTAACTCAGCTGGACG	-0.81
TCATATAGGTAAATGCTAGGGGAAAGTCCGATCT	0.134
CCTTACGGGTCACTCCAGGTTATTGCATCGGAGT	0.61
GCAGACAGGAGAAACGCAGGTAACTCAGGGTGGC	-1.34
CCGAGTACGTTATGGGGCATTCAGGCAACGGTGA	-0.602
TCGAGTAGGCTAGTCGGGGCATTCAGCCAACATA	-1.53
CCAGACAGGTGAAAGGTAACTCAGTCTGGTACGC	-0.274
CTCGAAAGGTCGGTTGAGGTGAGGATACGGATAA	-0.104
TTACCAAGGTGAAGGTAGTTGATCCCTCTGTAGA	-0.931
CCGACCGGGGCATAAGGTTACCATAAGCCAGCCC	-1.04
CATACAGGGTCAGCTCGGCCAGAGTAGGGACGGC	0.463
ACTTGTTGGTCAGCTGAGGTCACACACAATTCGG	0.632
CCTGCTAGGTAATGGTCAGCTAATCTACAGTATG	-0.48

Sequence	PBM binding z-score
CGTCCAGGGTCATAGGAGGTCAGTGAAGACAGAT	0.185
CCTTACGGTTCACTCCAGGTTATAGCATCGGAGT	0.998
AGTCAGAGTTCAGGACGAGGTAACGTAAAGCACG	-0.0374
TCAGACAGGCGAAGGTAACTCAGGTACGCAGTCG	-0.893
CGCCCAAGGTCAGAGAGGTCAGTGAATGCCGAGT	-0.135
GCATATAGGTAATACAAAGTGAAAGTCCGATTGT	-0.361
CGAACTAGATCATCCAGGACAGTGAATACATTGA	0.286
CTACCAAGGTGAACAAGGTGGTTGATTACTATTC	-0.589
ACATACGGGTCAACGAGGTTATAGCACGCGTATA	0.73
CGTCCAAGGTCAAGGTCAGTAAAAGAGACTCGAA	0.908
GCGACTGGGGCATCAGCAGGTAACCATAACTTAA	-0.791
ATATGTAGATTAGCTGGGGTCATTCAGACTAGGC	1.51
ACTAGTTGGTCAGCTGAGGTCCCACACAATTCGG	0.179
AGAGTGAGGTTATACGTAGATCAGGGAAGAAAGT	0.71
GCTAGCAGGCCATTTGGGGCACTCAATGACGGGC	-0.89
GCTAGTTGGTCAGGAAAAGGTCACACACCGGTCG	0.375
CCGACTGGGGCATAAGGTTACCACAAGCCAGCCC	-0.551
ACTAGTTGGTCAGCAGAGGTCACACACAATTCGG	1.39
TCTTGTAGATCAAAGGTTAAAAAAGCCGAAGCCT	0.41
CCGACTGGTGCATAAGGTTACCATAAGCCAGCCC	-0.632

System: PPARa:RXRa (NR concentration 270 nM, RXRa partner concentration 90 nM)
Test: as above
Summary of the method: as §1

Sequence	PBM binding z-score
TGTCAAAGTTCAAAGGTAATGTAAGTATCCACAC	5.66
GCTTGTAGATCTAGGTTAAGAAAGACTAAGCTAA	1.14
TCTAGTTGGTCACGGAGGTCACATACGACGGGTA	3.93
TGAATGAGGTTAAAGATCAGCGAACGTGGCGTCG	4.55
TCTTGTACATCAATAGAGGTTAAGAAAGTGCGCT	1.82
GGAACGCGGGCAAGTTGATAGCAGAGTTTGATGG	-0.903
AGTCAAAGTTCAGGACGAGGTAACGGAAAGCACG	3.46
ACAGACAGGTGAGAGAAGGTAACTCAGCTGGACG	0.165
TCATATAGGTAAATGCTAGGGGAAAGTCCGATCT	1.21
CCTTACGGGTCACTCCAGGTTATTGCATCGGAGT	4.32
GCAGACAGGAGAAACGCAGGTAACTCAGGGTGGC	-0.523
CCGAGTACGTTATGGGGCATTCAGGCAACGGTGA	-0.079
TCGAGTAGGCTAGTCGGGGCATTCAGCCAACATA	-0.209
CCAGACAGGTGAAAGGTAACTCAGTCTGGTACGC	3.53
CTCGAAAGGTCGGTTGAGGTGAGGATACGGATAA	2.68
TTACCAAGGTGAAGGTAGTTGATCCCTCTGTAGA	1.44
CCGACCGGGGCATAAGGTTACCATAAGCCAGCCC	1.75
CATACAGGGTCAGCTCGGCCAGAGTAGGGACGGC	3.97
ACTTGTTGGTCAGCTGAGGTCACACACAATTCGG	3.79
CCTGCTAGGTAATGGTCAGCTAATCTACAGTATG	-0.344

Sequence	PBM binding z-score
CGTCCAGGGTCATAGGAGGTCAGTGAAGACAGAT	5.85
CCTTACGGTTCACTCCAGGTTATAGCATCGGAGT	2.21
AGTCAGAGTTCAGGACGAGGTAACGTAAAGCACG	3.02
TCAGACAGGCGAAGGTAACTCAGGTACGCAGTCG	0.184
CGCCCAAGGTCAGAGAGGTCAGTGAATGCCGAGT	4.86
GCATATAGGTAATACAAAGTGAAAGTCCGATTGT	0.632
CGAACTAGATCATCCAGGACAGTGAATACATTGA	-0.169
CTACCAAGGTGAACAAGGTGGTTGATTACTATTC	1.21
ACATACGGGTCAACGAGGTTATAGCACGCGTATA	5.39
CGTCCAAGGTCAAGGTCAGTAAAAGAGACTCGAA	5.72
GCGACTGGGGCATCAGCAGGTAACCATAACTTAA	0.658
ATATGTAGATTAGCTGGGGTCATTCAGACTAGGC	4.33
ACTAGTTGGTCAGCTGAGGTCCCACACAATTCGG	-0.1
AGAGTGAGGTTATACGTAGATCAGGGAAGAAAGT	2.91
GCTAGCAGGCCATTTGGGGCACTCAATGACGGGC	-0.000395
GCTAGTTGGTCAGGAAAAGGTCACACACCGGTCG	4.05
CCGACTGGGGCATAAGGTTACCACAAGCCAGCCC	2.07
ACTAGTTGGTCAGCAGAGGTCACACACAATTCGG	4.7
TCTTGTAGATCAAAGGTTAAAAAAGCCGAAGCCT	4.79
CCGACTGGTGCATAAGGTTACCATAAGCCAGCCC	1.04
